This note sets out measurements from PubChem BioAssay AID995 (National Center for Advancing Translational Sciences (NCATS), 2007).

Structures are written as SMILES. In all, about 72,000 compounds went through this assay and about 710 (0.99%) were called active. Entries that show only a call come without a potency. Inconclusive results (about 7%) are left out. The sample as a whole holds a higher share of actives than the screen did. A number with no mark means an inactive call. The call rests on the fitted dose curve; in most records, active means well fitted inhibition curve with a large enough effect; inconclusive means small, poorly fitted or top-dose-only effect; inactive means no such curve, though single readings can be large or run the other way.
Potency means the concentration at half of the fitted maximal effect.

The nature of this experiment: qHTS Assay for Inhibitors of the ERK Signaling Pathway using a Homogeneous Screening Assay. Further: nearly all actives have a fitted effect of over 55% in size. The note with it: HEK293-V1b, vasopressin-stimulated pERK AlphaScreen; series mostly up to 57.5 µM. An excerpt:
qHTS Assay for Inhibitors of the ERK Signaling Pathway using a Homogeneous Screening Assay; further: nearly all actives have a fitted effect of over 55% in size
NIH Chemical Genomics Center [NCGC]
NIH Molecular Libraries Screening Centers Network [MLSCN]
Assay Submitter (PI): Dr. Wei Zheng, NCGC/NIH
The Ras/extracellular-signal-regulated kinase (ERK) mitogen activated protein (MAP) kinase signaling pathway (ERK1/2 cascade) plays is a key role in transmitting signals from the cell surface to the nucleus (Nishida and Gotoh 1993; Chang and Karin, 2001). The cascade is initiated by the small G-protein Ras, which recruits Raf […], where activation occurs. Alternatively, this pathway can be activated by elevating intracellular cAMP.
Activation of the ERK pathway is essential in increased cell division and cell survival. Sustained and constitutive activation of the ERK pathway, however, has been linked to uncontrolled cell proliferation, increased cell survival, and tumor progression. Thus, the ERK has been as an attractive target for cancer chemotherapy in the past few years (Sebolt-Leopold and Herrera, 2004). Given its physiological and pathological importance, assessment of ERK phosphorylation has been broadly performed in both basic research and drug discovery. Most assays for the measurement of ERK phosphorylation use the antibody-based detection methods, such as western blot and ELISA. These assays require multiple reagent additions with cell wash steps and are not suitable for high throughout screening.
The current cell-based ERK phosphorylation assay was performed using AlphaScreen platform. AlphaScreen is a two bead-based proximity-dependent chemical energy transfer luminescent assay platform. The assay reagents (ERK SureFire(TM) kit) were supplied from TGR BioSciences (Australia). In the presence of specific antibodies, phosphorylated ERK will bring "donor" and "acceptor" beads to a proximity range (<200 nm), and subsequently lead a chemical luminescent reaction upon exciting donor beads with 680 nm laser. To exclude the assay-related false positives, we used a biotinylated rabbit IgG to perform counter-screen. The biotinylated antibody mimics the phosphorylated ERK1/2 for bringing streptavidin coated beads and protein-A coated beads to a proximity range for the AlphaScreen detection.
NCGC Assay Protocol Summary:
HEK293 cells stably expressing type-1 vasopressin receptor (V1b) were maintained in DMEM medium (Invitrogen, Carlsbad, CA) at 37C under a humidified atmosphere containing 5% CO2 and 95% air. The medium contained 10% FBS, 2 mM L-glutamine, non-essential amino acid, pyruvate and 50 U/ml penicillin and 50 ug/ml streptomycin (Invitrogen). The aliquots of frozen cells were stored at -135C and used for the compound screening. All compounds were screened as titrations from 0.6 nM to 46 uM final concentration. Vasopressin was used to stimulate the ERK phosphorylation pathway. The ERK phosphorylation in cells was determined using an AlphaScreen assay kit provided by PerkinElmer. Data were normalized to the controls for basal activity (DMSO only) and 100% activation (25 nM vasopressin). AC50 values were determined from concentration-response data modeled with the standard Hill equation.
(1) Seed 4 ul/well of resuspended frozen HEK293 cells containing 2000 cells in white 1536-well plates for overnight with 1% FBS at 37C under a humidified atmosphere containing 5% CO2 and 95% air.
(2) Add 23 nL compounds in DMSO solution. The final titration was 0.6 nM to 46 uM.
(3) Incubate at 37C for 30 min.
(4) Dispense 0.5uL vasopressin (25 nM in final)
(5) Incubate at 37C for 5 min.
(6) Dispense 0.5uL of 1:2 diluted 5x lysis buffer.
(7) Incubate at 37C for 10 min.
(8) Dispense 1.5uL of mixture of activation buffer and reaction buffer with AlphaScreen beads (streptavidin donor beads and protein-A acceptor beads, 10 ng/well for each).
(9) Incubate at room temperature for 5 hr.
(10) Detect the assay plate in an EnVision plate reader (PerkinElmer) using the AlphaScreen detection mode.
[…]
Turning to `N#C/C(=C\c1ccc(O)c(O)c1)C(N)=O`, the Potency entry is “inactive”.

For the compound `CN(CCOc1ccc(CC2SC(=O)NC2=O)cc1)c1ccccn1` (stereo not given), the Potency result is “inactive”.

Turning to `COC(=O)C1=C(C)NC(=O)NC1/C=C/c1ccccc1` (stereo not given), the Potency entry was “inactive”.

Take `Clc1ccc(C2[C@H]3CN(CC4CCCCC4)[C@H](c4ccccc4)C34CC2(c2cccnc2)C4)cn1` (stereo not given in full): the Potency entry was “inactive”.

Turning to `CCCCNc1nc(C)nc2c1nc(-c1ccccc1)n2CCCCN(CC)CC`, the Potency entry was “inactive”.

For the compound `COCCn1c(=O)c(CCc2ccccc2)nc2cnc(N3CCNCC3)nc21`, the Potency result was “inactive”.

Regarding `COc1ccc(OC)c(NC(=O)CSc2nc3cccnc3n2C)c1`, the Potency is 20 µM (active).

As for `CC1CC[C@@]23CCC4(C)[C@@]5(C)CCC6C(C)(C)C(O)CC[C@@]6(C)C5C=C[C@@]4(OC2=O)C3C1C` (stereo not given in full), the Potency entry is “inactive”.

As for `CCC[C@@H]1C[C@@]1(CCC)[C@@H](NC(=O)c1ccccc1)c1ccc(C(=O)OC)cc1`, the Potency result is “inactive”.

Consider `Fc1ccc(Br)cc1/C=N/n1cnnc1`, for which the Potency result was “inactive”.

Turning to `CC(=O)OCC(=O)[C@@]1(O)CCC2C3CCC4=CC(=O)CC[C@@]4(C)[C@]3(F)C(O)C[C@]21C` (stereo not given in full), the Potency result was “inactive”.

Turning to `CN(C(=O)CN(CCO)CC(=O)N(C)C(C)(C)Cc1ccccc1)C(C)(C)Cc1ccccc1`, the Potency result was “inactive”.

Consider `O=C(O)c1nn(-c2ccc(Cl)cc2)c2c1C(=O)c1ccccc1C2=O`, for which the activity, negative = inhibition is -10.9% [at 11.5 µM].

`Cc1c(O)cc(O)c2c(=O)c(-c3ccc(O)cc3)coc12`: the Potency entry is “inactive”.

Turning to `CC(=O)Oc1c2c(c3c(c1CC=C(C)C)O[C@@]14C(=CC5CC1C(C)(C)OC4(C/C=C(\C)C(=O)O)C5=O)C3=O)OC(C)(CCC=C(C)C)C=C2` (stereo not given in full), the Potency entry was “inactive”.

Consider `CCOc1ccccc1-n1c(SCC(=O)NCc2ccco2)nnc1-c1ccncc1`, for which the Potency entry is “inactive”.

As to `COC(=O)[C@@H]1C[C@@]2(O)[C@H](O)[C@H](O)[C@H](O)C[C@H]2N1Cc1ccc(C(C)(C)C)cc1`, the Potency entry was “inactive”.

For `NCCCNCCCCN(CCCN)/[N+]([O-])=N/O`, the Potency result is “inactive”.

Regarding `FC(F)(F)c1ccc(CN2C[C@@H]3C(c4ccccc4)C4(c5ccccc5)CC3(C4)[C@H]2c2ccccc2)cc1` (stereo not given in full), the Potency entry was “inactive”.

In the case of `COC(=O)C1=C(C)NC2=C(C(=O)c3ccccc32)C1c1ccc(-c2ccc(C(=O)O)cc2)o1` (stereo not given), the Potency was 25.1 µM (active).

`CC1OC(OCC2OC(Oc3c(-c4ccc(O)c(O)c4)oc4cc(O)cc(O)c4c3=O)C(O)C(O)C2O)[C@@H](O)C(O)C1O` (stereo not given in full): the Potency result is “inactive”.

With `Cc1cc(OCC(=O)O)c(Cl)cc1Cl`, the activity, negative = inhibition was -16.5% [at 11.5 µM].

Regarding `Cc1ccc(OCC(=O)Nc2ccc(-c3nnc(-c4ccco4)o3)cc2)cc1`, the Potency result is “inactive”.

In the case of `O=C(c1ccco1)N1CCN(C(=O)C2CC(c3ccc(F)cc3)=NO2)CC1` (stereo not given), the Potency entry was “inactive”.

Consider `C=C1C(=O)C23C(O)C1CCC2[C@]12COC3(O)C(O)C1C(C)(C)CC[C@H]2O` (stereo not given in full), for which the Potency entry is “inactive”.

Take `c1ccc(CCN2CCN=C2Cc2ccccc2)cc1`: the activity, negative = inhibition was 9.2% [at 11.5 µM].

Consider `O=C(Nc1c[nH]c(=O)[nH]c1=O)Oc1ccccc1`, for which the activity, negative = inhibition was -1.65% [at 11.5 µM].

Consider `C=CCn1c(SCC(=O)Nc2nc3ccccc3s2)nnc1-c1ccccc1O`, for which the Potency was 15.8 µM (active).

With `O=C(O)C(O)[C@@](O)(Cc1ccc(O)cc1)C(=O)O` (stereo not given in full), the Potency entry was “inactive”.

With `COc1ccc2[nH]cc(CCNc3nc(-c4cccc(NS(C)(=O)=O)c4)nc4ccccc34)c2c1`, the Potency entry was “inactive”.

`CCC[C@@H]1C[C@@]1(CCC)C(NS(=O)(=O)c1cccc2cccnc12)c1ccc(Cl)cc1` (stereo not given in full): the Potency result is “inactive”.

As to `CC(C)NC[C@H](O)c1ccc2ccccc2c1`, the Potency result was “inactive”.

`Cc1ccc(-n2ncc3c(N4CCN(c5ccc(F)cc5)CC4)ncnc32)c(C)c1`: the Potency result was “inactive”.

In the case of `CC(=O)OCC(=O)[C@@]1(O)CCC2C3CCC4=CC(=O)CC[C@]4(C)C3C(=O)C[C@]21C` (stereo not given in full), the Potency result was “inactive”.

In the case of `S=c1c2[nH]cnc2ncn1CCSc1ncnc2nc[nH]c12`, the activity, negative = inhibition was -0.588% [at 11.5 µM].

For `CCCN(C/C=C\I)[C@@H]1CCc2cccc(O)c2C1`, the Potency result is “inactive”.

With `O=C(CN1CCN(C2CCCCC2)CC1)Nc1ccccc1N1CCCCC1`, the Potency is 25.1 µM (active).

In the case of `COc1ccc(CC(=O)Nc2ccc(-c3nnc(-c4ccccc4)o3)cc2)cc1`, the Potency result is “inactive”.

With `COc1ccc(CCC(=O)c2c(O)cc(OC3OC(CO)C(O)C(O)C3O[C@@H]3OC(C)C(O)C(O)C3O)cc2O)cc1O` (stereo not given in full), the Potency entry was “inactive”.

Turning to `CCn1c(SCC(=O)Nc2nc3ccc(OC)cc3s2)nnc1-c1ccoc1C`, the Potency result is “inactive”.

With `CCC1=C(OC(=O)N(CC)CC)N2C(=O)OC(=NCC3CC3)[C@]2(C)[C@H]2C1=CC[C@H]1C(=O)N(CC(=O)OC)C(=O)[C@H]12`, the Potency result is “inactive”.

Turning to `Oc1ccc(O)c2c(O)cccc12`, the Potency result is “inactive”.

With `CC1(C)OC2CC3C4CCC5=CC(=O)CCC5(C)C4(F)C(O)CC3(C)[C@]2(C(=O)CCl)O1` (stereo not given in full), the Potency entry was “inactive”.

In the case of `Cc1ccc(/C(=C/CN2CCCC2)c2ccccn2)cc1`, the Potency result was “inactive”.

Consider `CC(=O)OC1CCC2(O)CC1(C)CCC1C2CC1(C)C` (stereo not given), for which the Potency entry was “inactive”.

Take `N#Cc1cc2[nH]c(=O)c(=O)[nH]c2cc1[N+](=O)[O-]`: the Potency result is “inactive”.

As to `Cc1c(C)c2c(c(C)c1O)CC[C@@](C)(CN1CCN(c3cc(N4CCCC4)nc(N4CCCC4)n3)CC1)O2`, the Potency entry is “inactive”.

As to `N#CC1=C(N)OC2=C(C(=O)CCC2)C1C1CC=CCC1` (stereo not given), the Potency result was “inactive”.

`COCCn1c(=O)c(-c2cc(F)cc(F)c2)nc2cncnc21`: the Potency entry is “inactive”.

Take `COC(=O)[C@@H]1C[C@H]2CC[C@H](O)C[C@H]2N1Cc1ccc(N2CCN(C)CC2)cc1`: the Potency entry was “inactive”.

For the compound `CC1(C)OC(C(O)(c2ccccc2)c2ccccc2)C(C(O)(c2ccccc2)c2ccccc2)O1` (stereo not given), the activity, negative = inhibition is 31.6% [at 11.5 µM].

For the compound `N#CC1=C(N)Oc2cc(O)ccc2C1C1CCCCC1` (stereo not given), the Potency is 25.1 µM (active).

Regarding `Cc1ccnc(N2CCC(C(=O)NC3CCCCCC3)CC2)n1`, the Potency entry is “inactive”.

For `O=C(NC1CCCCC1)C1c2ccccc2C(=O)N1Cc1ccco1` (stereo not given), the Potency result was “inactive”.

`CCN1CCCC1CNc1ncnc2c1[nH]c1ccc(F)cc12` (stereo not given): the Potency entry was “inactive”.

For `C=CCOC(=O)C(C(C)=O)C(NC(=O)OC)c1ccccc1` (stereo not given), the activity, negative = inhibition was 29.5% [at 11.5 µM].

Consider `C=CCn1c(CSc2nc3ccccc3s2)nnc1SCC(=O)NCc1ccco1`, for which the Potency result is “inactive”.

As to `COc1ccccc1-c1nnc(SCC(=O)Nc2ccccc2)o1`, the Potency was 25.1 µM (active).

As to `COC(=O)C1C(=O)c2c([nH]c(C(=O)OCCSC)c2C)CC1C` (stereo not given), the Potency entry was “inactive”.

Consider `Cc1ccnc(-n2sc3ccccc3c2=O)n1`, for which the Potency was 39.8 µM (active).
